CD40 NFkB inh: CD40 pathway inhibition in BL2 cells | BL2 NF-kB luciferase reporter, CD40L-induced, 4 h | inhibition, % at 10 µM | AID 1053188 | 0.94% of 83,000 active;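 active = mean inhibition of at least 50% with a set share of replicates also reaching that level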;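 note: 0% = neutral control wells and 100% = IKK inhibitor VII at 50 µM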
Numbers without * were called inactive; [ ] = dose if it differs, or a comment. Only a selection was taken, and hits are over-represented in it overall.

SMILES	CD40 NFkB inh
COCC(=O)N1[C@H](C#N)[C@H](c2ccccc2C2=CCCCC2)[C@@H]1CO	-18[25 µM]
O=C(Cc1ccncc1)N1CC(=O)N2[C@H](C1)[C@@H](c1ccc(Br)cc1)[C@@H]2CO	1[25 µM]
CC(C)n1cnc2c(NCc3ccccc3O)nc(NCCCO)nc21	-2[25 µM]
N#C[C@H]1[C@H](c2ccccc2)[C@H](CO)N1C(=O)CCN1CCCCC1	-2[25 µM]
O=C(CN1CCOCC1)N[C@@H]1CC[C@@H](CCNC(=O)C2CCCC2)O[C@H]1CO	0
Cn1cc(/C=C/C(=O)c2ccccc2)c2ccccc21	33*
COc1cccc(NC(=O)N2CC(=O)N3[C@H](CO)[C@@H](c4ccc(C#CCC5CCCC5)cc4)[C@H]3C2)c1	64*[25 µM]
COCC#Cc1ccc([C@H]2[C@H]3CN(C(=O)C4CCCCC4)CC(=O)N3[C@H]2CO)cc1	2[25 µM]
Cc1ccc(-c2cc(C(=O)NCc3ccco3)c3ccccc3n2)o1	-10
NC(=O)c1ccc(C23CC4CC(CC(C4)C2)C3)o1	-1
CC(C)NC(=O)N(C)C[C@@H]1Oc2c(NS(C)(=O)=O)cccc2C(=O)N(C)C[C@H]1C	17
COc1ccc([C@@H]2CC=CC[C@H](C)Oc3ccccc3C(=O)N(C)[C@@H](Cc3ccccc3)C(=O)N2)c(OC)c1 (mixture of isomers)	-3[25 µM]
Cc1ccc(C(=O)Nc2nc(-c3ccco3)c(-c3ccco3)s2)o1	-1
COCCN(C(=O)CSc1nnc(C(F)(F)F)n1C)c1c(N)n(CC(C)C)c(=O)[nH]c1=O	-13
C[C@@H]1CN([C@@H](C)CO)C(=O)c2c(c3ccccc3n2C)-c2ccccc2CO[C@H]1CN(C)S(=O)(=O)c1ccc([N+](=O)[O-])cc1	55*[25 µM]
C[C@@H]1CN([C@H](C)CO)C(=O)c2c(c3ccccc3n2C)-c2ccccc2CO[C@H]1CN(C)S(=O)(=O)c1cccc(F)c1	2
N#C[C@H]1[C@@H](c2ccc(C#Cc3ccccc3F)cc2)[C@H](CO)N1C(=O)C1CC1	30[25 µM]
CN(C)CC(=O)Nc1ccc2c(c1)[C@H]1C[C@@H](CC(=O)NCc3cccc(F)c3)O[C@H](CO)[C@H]1O2	-8[25 µM]
O=C(Nc1ccc(-n2cnnn2)cc1)c1cn2ccccc2n1	-55
Cc1cc(SCC(=O)NC2(C#N)CCCCC2)nc2c(C)cccc12	-2
C[C@@H]1CN([C@H](C)CO)C(=O)Cc2cc(NS(=O)(=O)c3ccc(F)cc3)ccc2O[C@@H]1CN(C)Cc1ccc(C(F)(F)F)cc1	27
CC(=NNC(=S)N1CC2CCC(CC2)C1)c1cnccn1	26
COc1ccc(CN(C)C[C@@H]2Oc3ccc(NC(=O)Nc4c(C)noc4C)cc3C(=O)N([C@H](C)CO)C[C@H]2C)cc1	-2[25 µM]
CO[C@H]1CN(C)C(=O)c2ccc(NS(C)(=O)=O)cc2OC[C@H](C)N(CC2CC2)C[C@H]1C	5[25 µM]
CCCCn1c(=N)n(CC(=O)O)c2ccccc21	6
SMILES	CD40 NFkB inh
Cc1ccnc(NC(=O)c2cc3ccccc3o2)c1	88*
COc1cccc(Nc2nc(-c3ccc4c(c3)OCCO4)cs2)c1	-94
CCC(=O)N1[C@@H]2c3ccc(C4=CCCC4)c(=O)n3C[C@@H]2[C@@H](CO)[C@@H]1C(=O)NC1CCC1	2
N#C[C@@H]1[C@H](c2ccc(C#Cc3ccccc3F)cc2)[C@@H](CO)N1C(=O)C1CCCC1	94*
Cc1ccc(S(=O)(=O)N[C@@H](Cc2ccccc2)C(=O)CCl)cc1	39*
NS(=O)(=O)c1ccc(Cl)c(S(N)(=O)=O)c1	10
C[C@@H]1CN([C@H](C)CO)C(=O)c2ccccc2-c2ccccc2CO[C@@H]1CN(C)S(=O)(=O)c1cccc(C#N)c1	-13[25 µM]

Screening results as filed in PubChem BioAssay.
